Key:
[1] = target: Calcium/calmodulin-dependent protein kinase type II subunit alpha (Homo sapiens) (UniProt Q9UQM7); conditions: at 1 µM;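 also: reported value is a mean percent inhibition of CAMK2A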
[2] = target: Calcium/calmodulin-dependent protein kinase type II subunit delta (Homo sapiens) (UniProt Q13557); conditions: at 0.1 µM
[3] = target: Calcium/calmodulin-dependent protein kinase type II subunit delta (Homo sapiens) (UniProt Q13557); conditions: at 1 µM
[4] = target: T1, Calcium/calmodulin-dependent protein kinase type IV (Homo sapiens) (UniProt Q16566); conditions: at 0.1 µM
T1 sequence (whole entry): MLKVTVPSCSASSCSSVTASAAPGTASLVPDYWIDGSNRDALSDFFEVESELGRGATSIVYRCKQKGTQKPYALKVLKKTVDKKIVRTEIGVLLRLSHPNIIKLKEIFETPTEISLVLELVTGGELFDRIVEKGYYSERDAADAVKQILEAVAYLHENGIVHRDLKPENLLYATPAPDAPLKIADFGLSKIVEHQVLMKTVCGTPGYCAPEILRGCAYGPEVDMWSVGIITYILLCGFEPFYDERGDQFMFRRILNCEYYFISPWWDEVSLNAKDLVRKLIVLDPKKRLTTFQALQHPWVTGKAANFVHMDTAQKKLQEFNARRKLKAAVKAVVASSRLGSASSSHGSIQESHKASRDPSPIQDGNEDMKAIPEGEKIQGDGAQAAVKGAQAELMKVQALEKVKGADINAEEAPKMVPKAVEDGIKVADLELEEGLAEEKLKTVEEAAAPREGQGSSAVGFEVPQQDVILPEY

[5] = target: T1, Calcium/calmodulin-dependent protein kinase type IV (Homo sapiens); conditions: at 1 µM
[6] = target: T2, Serine/threonine-protein kinase Chk1 (Homo sapiens) (UniProt O14757); conditions: at 0.1 µM
T2 sequence (whole entry): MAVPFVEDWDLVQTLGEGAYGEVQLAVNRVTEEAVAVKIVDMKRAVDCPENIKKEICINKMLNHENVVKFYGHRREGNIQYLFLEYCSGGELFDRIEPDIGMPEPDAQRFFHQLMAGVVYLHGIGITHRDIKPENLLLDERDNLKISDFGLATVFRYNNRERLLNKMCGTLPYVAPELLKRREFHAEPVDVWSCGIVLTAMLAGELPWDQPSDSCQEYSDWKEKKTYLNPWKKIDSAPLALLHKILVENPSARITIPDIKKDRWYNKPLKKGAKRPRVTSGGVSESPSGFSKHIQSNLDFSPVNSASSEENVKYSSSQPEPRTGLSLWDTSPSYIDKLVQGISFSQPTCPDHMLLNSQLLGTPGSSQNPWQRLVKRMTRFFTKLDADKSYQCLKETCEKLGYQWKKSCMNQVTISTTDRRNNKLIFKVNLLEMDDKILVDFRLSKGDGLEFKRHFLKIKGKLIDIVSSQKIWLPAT

[7] = target: T2, Serine/threonine-protein kinase Chk1 (Homo sapiens); conditions: at 1 µM
[8] = target: Serine/threonine-protein kinase Chk2 (Homo sapiens) (UniProt O96017); conditions: at 0.1 µM
[9] = target: Serine/threonine-protein kinase Chk2 (Homo sapiens) (UniProt O96017); conditions: at 1 µM
[10] = target: Death-associated protein kinase 1 (Homo sapiens) (UniProt P53355); conditions: at 0.1 µM;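 also: reported figure is the mean inhibition of DAPK1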
Death-associated protein kinase 1 (Homo sapiens), sequence (P53355 whole entry, looked up): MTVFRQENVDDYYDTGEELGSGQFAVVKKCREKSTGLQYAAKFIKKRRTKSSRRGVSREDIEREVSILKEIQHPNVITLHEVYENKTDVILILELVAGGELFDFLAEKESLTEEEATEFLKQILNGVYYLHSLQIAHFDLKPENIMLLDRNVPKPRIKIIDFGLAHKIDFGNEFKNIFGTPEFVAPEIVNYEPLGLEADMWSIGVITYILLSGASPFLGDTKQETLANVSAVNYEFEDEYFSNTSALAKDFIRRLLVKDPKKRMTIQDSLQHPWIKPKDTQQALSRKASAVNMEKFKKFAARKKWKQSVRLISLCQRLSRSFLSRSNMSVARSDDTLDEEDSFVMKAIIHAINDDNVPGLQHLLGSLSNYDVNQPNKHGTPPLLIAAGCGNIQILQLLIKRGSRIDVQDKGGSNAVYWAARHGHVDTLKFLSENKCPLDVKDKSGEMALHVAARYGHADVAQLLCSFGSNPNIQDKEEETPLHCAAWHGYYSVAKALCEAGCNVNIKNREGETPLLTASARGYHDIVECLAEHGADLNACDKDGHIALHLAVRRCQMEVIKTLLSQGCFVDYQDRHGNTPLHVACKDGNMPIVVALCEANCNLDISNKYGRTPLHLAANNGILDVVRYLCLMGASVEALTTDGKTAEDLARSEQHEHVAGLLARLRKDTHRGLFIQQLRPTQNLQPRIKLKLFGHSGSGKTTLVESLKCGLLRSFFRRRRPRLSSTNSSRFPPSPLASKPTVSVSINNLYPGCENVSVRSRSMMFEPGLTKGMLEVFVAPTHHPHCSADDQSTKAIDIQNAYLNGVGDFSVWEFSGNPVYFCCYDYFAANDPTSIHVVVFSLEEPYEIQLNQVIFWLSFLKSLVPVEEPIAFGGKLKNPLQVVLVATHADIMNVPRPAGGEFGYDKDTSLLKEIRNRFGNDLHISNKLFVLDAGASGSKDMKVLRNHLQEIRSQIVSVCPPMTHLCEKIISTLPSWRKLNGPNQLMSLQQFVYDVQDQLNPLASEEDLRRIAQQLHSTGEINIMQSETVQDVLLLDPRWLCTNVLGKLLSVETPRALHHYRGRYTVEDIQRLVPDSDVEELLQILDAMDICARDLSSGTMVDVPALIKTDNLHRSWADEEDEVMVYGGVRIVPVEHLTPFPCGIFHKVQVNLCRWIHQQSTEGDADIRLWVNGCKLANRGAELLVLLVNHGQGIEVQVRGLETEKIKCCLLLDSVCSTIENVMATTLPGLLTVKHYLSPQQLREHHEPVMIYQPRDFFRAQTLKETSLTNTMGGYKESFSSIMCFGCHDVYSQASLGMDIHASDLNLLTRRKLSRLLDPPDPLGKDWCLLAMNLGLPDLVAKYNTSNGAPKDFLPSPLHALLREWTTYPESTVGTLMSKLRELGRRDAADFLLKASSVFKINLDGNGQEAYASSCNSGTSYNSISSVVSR

Calcium/calmodulin-dependent protein kinase type II subunit delta (Homo sapiens), sequence (Q13557 whole entry): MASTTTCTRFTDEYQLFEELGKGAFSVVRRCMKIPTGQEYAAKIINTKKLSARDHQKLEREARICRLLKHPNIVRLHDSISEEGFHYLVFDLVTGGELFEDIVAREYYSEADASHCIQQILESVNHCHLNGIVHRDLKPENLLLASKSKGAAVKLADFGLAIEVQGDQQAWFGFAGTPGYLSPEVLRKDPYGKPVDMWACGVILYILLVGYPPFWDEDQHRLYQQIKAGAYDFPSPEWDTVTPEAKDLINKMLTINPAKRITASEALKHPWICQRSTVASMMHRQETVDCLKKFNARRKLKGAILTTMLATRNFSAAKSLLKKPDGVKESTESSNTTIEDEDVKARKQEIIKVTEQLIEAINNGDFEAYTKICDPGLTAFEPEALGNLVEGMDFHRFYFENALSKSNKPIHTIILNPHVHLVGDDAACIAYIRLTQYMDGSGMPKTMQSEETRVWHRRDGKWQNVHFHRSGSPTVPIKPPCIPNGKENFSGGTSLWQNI
Serine/threonine-protein kinase Chk2 (Homo sapiens), sequence (O96017 whole entry): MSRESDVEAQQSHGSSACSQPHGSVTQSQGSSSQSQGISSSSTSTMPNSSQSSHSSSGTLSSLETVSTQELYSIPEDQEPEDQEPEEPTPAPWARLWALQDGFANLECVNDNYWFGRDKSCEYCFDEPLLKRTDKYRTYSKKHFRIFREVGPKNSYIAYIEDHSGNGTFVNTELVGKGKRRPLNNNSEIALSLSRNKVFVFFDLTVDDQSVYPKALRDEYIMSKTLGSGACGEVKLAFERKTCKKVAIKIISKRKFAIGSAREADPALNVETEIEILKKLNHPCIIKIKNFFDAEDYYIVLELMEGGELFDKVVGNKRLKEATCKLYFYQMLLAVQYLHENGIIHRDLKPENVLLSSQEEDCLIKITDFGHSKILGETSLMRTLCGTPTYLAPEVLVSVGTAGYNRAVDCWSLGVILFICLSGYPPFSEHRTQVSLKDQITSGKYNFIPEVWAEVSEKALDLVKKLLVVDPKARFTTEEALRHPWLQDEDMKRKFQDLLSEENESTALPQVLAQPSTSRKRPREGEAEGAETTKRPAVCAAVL
Calcium/calmodulin-dependent protein kinase type II subunit alpha (Homo sapiens), sequence (Q9UQM7 whole entry): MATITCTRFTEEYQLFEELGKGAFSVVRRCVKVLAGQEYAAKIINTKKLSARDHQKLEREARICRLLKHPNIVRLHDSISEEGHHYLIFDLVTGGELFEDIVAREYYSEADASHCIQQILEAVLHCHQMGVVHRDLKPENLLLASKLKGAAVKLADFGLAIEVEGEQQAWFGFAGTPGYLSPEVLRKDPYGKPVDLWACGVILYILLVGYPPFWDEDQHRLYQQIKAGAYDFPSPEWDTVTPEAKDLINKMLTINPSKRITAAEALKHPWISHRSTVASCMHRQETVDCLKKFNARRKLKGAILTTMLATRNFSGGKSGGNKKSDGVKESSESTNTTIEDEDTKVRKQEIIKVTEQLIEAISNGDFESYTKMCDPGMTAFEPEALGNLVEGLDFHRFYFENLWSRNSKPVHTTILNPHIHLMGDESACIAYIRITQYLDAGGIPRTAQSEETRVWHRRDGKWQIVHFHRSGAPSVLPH

| Structure (SMILES) | inhibition [1] [%] | inhibition [2] [%] | inhibition [3] [%] | inhibition [4] [%] | inhibition [5] [%] | inhibition [6] [%] | inhibition [7] [%] | inhibition [8] [%] | inhibition [9] [%] | inhibition [10] [%] |
| --- | --- | --- | --- | --- | --- | --- | --- | --- | --- | --- |
| COc1cc2ncnc(Nc3ccc(C)c(O)c3)c2cc1OC | 2.74 | 2.6 | 3.68 | -1.73 | -3.77 | 4.63 | 4 | 5.03 | 25.5 | 6.4 |
| C[C@@H](Oc1cc(-n2cnc3ccc(OC[C@@H](O)CO)cc32)sc1C(N)=O)c1ccccc1Cl | 2.24 | -0.89 | 7.31 | 1.25 | 1.44 | 0.04 | -1.83 | -1.68 | -1.71 | -1.62 |
| Nc1nccc(-c2c(-c3ccc(F)cc3)ncn2CCCN2CCOCC2)n1 | 2.46 | 1.96 | 2.44 | 0.27 | -0.08 | 3.25 | 5.25 | 1.76 | 4.69 | 5.49 |
| CCS(=O)(=O)c1ccc(OC)c(Nc2nccc(N(C)c3ccc4c(C)n[nH]c4c3)n2)c1 | -0.61 | 3.29 | 6.46 | -1.76 | -2.8 | 4.57 | 2.19 | 3.81 | 8.77 | 7.35 |
| COc1cc2ncn(-c3cc(OCc4ccccc4S(C)(=O)=O)c(C#N)s3)c2cc1OC | 29.9 | 18.3 | 62.8 | 1.21 | 1.69 | 5.49 | 23.3 | 10 | 43 | 3.5 |
| O=C(Nc1ccc(Oc2ccc3[nH]c(NC(=O)c4ccco4)nc3c2)cc1)Nc1cc(C(F)(F)F)ccc1F | 2.09 | 1.58 | 4.15 | 2.98 | 4.62 | -0.34 | -0.68 | 0.12 | 4.39 | -1.4 |
| Cc1cc(Cl)cc2c1NC(=O)C2=NNc1ccc(S(N)(=O)=O)cc1 | 0.96 | 2.57 | -0.12 | -0.56 | -3.46 | 2.43 | 2.86 | 1.38 | 2.55 | 2.88 |
| CN(c1ccc(NC(=O)Nc2ccc(OC(F)(F)F)cc2)cc1)c1ccnc(Nc2cccc(S(N)(=O)=O)c2)n1 | -1.5 | 1.07 | 0.14 | -0.96 | 0.59 | 1.72 | -0.01 | 5.43 | 25.9 | 3.79 |
| CN(C)c1cc2c(Nc3ccc4c(cnn4Cc4ccccc4)c3)ncnc2cn1 | 2.41 | 2.28 | 2.7 | 1.84 | 0.37 | 2.49 | 5.16 | 3.91 | 17.9 | 2.91 |
| NS(=O)(=O)c1cccc(-c2cc3ccncc3cc2OCc2ccccc2)c1 | 4.81 | 4.83 | 5.07 | 0.13 | -0.46 | 5.29 | 6.26 | 3.17 | 5.38 | 6.37 |
| Cc1ccc(O)cc1Nc1ccnc2ccc(S(C)(=O)=O)cc12 | 6.06 | 3.19 | 3.36 | -1.1 | -1.84 | 8.75 | 9.21 | 8.1 | 15.1 | 12.2 |
| COc1cc2ncnc(Nc3ccc4c(cnn4Cc4ccccc4)c3)c2cc1OC | 0.24 | 1.57 | 4.24 | -0.17 | 0.05 | 8.66 | 14.1 | 10.7 | 35.9 | 9.32 |
| CC(C)c1ccc2c(c1)NC(=O)/C2=N/Nc1ccc(S(N)(=O)=O)cc1 | 0.01 | -0.56 | 0.81 | -0.87 | 0.54 | -7.82 | 0.1 | 0.32 | 0.01 | -0.88 |
| c1ccc(Nc2ncc(-c3ccccc3)o2)cc1 | 3.27 | 3.06 | 6.25 | 1.79 | 3.97 | 6.09 | 8.99 | 0.95 | 2.54 | 6.27 |
| NS(=O)(=O)c1cccc(Nc2cc(-c3ccc(F)cc3)n[nH]2)c1 | 3.11 | 2.57 | 7.84 | -1.7 | -3.94 | -1.71 | 17.6 | 8.44 | 11.9 | 10.4 |
| Cc1nc(-c2ccccc2)n2nc(NCCCN3CCOCC3)ncc12 | 3.41 | 2.22 | 3.36 | 0.88 | 2.05 | 1.78 | 3.88 | 2.24 | 4.72 | 3.5 |

From ChEMBL document CHEMBL1961873, “Compounds: GSK PKIS; Assays: Nanosyn kinase panel” (2012)
